Data taken from ChEMBL document CHEMBL3433997, “St. Jude Leishmania screening dataset” (2016).

Assays:
Assay type in all cases: functional
[1] = biological target: Solute carrier family 2, facilitated glucose transporter member 1 (Homo sapiens) (UniProt P11166); assay: ST_JUDE_LEISH: Cytotoxicity at 2uM final concentration against transgenic Leishmania Mexicana promastigotes LmGLUT1 that are glucose transport deficient and complemented with the human glucose transporter GLUT1. Activity is measured by DNA content using SYBR green in vitro
[2] = biological target: Hexose transporter 1 (Plasmodium falciparum) (UniProt O97467); assay: ST_JUDE_LEISH: Cytotoxicity at 2uM final concentration against transgenic Leishmania Mexicana promastigotes LmPfHT that are glucose transport deficient and complemented with the Plasmodium falciparum hexose transporter. Activity is measured by DNA content using SYBR green in vitro
[3] = biological target: Glucose transporter (Leishmania mexicana) (UniProt O61059); assay: ST_JUDE_LEISH: Cytotoxicity at 2uM final concentration against transgenic Leishmania Mexicana promastigotes LmGT2 that are glucose transport deficient and complemented with the L. Mexicana glucose transporter 2. Activity is measured by DNA content using SYBR green in vitro

Solute carrier family 2, facilitated glucose transporter member 1 (Homo sapiens), sequence (P11166 whole entry): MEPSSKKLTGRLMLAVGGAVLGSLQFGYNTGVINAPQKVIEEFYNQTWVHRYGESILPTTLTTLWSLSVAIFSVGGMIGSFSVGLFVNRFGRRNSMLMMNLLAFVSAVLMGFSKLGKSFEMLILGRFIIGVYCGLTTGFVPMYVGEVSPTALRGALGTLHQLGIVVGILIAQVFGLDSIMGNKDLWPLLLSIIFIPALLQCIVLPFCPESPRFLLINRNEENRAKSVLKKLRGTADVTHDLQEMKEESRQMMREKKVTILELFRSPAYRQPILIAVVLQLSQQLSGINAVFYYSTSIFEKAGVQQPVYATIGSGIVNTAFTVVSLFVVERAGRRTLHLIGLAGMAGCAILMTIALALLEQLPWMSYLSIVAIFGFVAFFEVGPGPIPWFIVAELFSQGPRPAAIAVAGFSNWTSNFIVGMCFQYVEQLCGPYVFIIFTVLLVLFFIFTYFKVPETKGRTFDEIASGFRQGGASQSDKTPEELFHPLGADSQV

SMILES	inhibition [1]	inhibition [2]	inhibition [3]
COc1ccc(-c2ccc(S(=O)(=O)Nc3cc4c(cc3OC(C)C)CCNCC4)cc2)cc1	-2.14%	-1.7%	-2.37%
O=C(NCCCCN1CCC(c2ccc3c(c2OC(=O)c2ccc(NC(=O)c4ccc(Cl)cc4)cc2)CCCC3)CC1)c1ccc(NC(=O)c2ccc(Cl)cc2)cc1	3.25%	0.15%	3.18%
O=C(Nc1ccc(C(F)(F)F)cc1)NC1CCN(c2ccnc3cc(Cl)ccc23)C1 (stereo not given)	3.59%	3.27%	0.73%
COc1cc(CN2CCC(NC(=O)[C@H](Cc3ccccc3)NC(=O)Nc3ccc(Oc4ccccc4)cc3)C2)ccc1O (stereo not given in full)	0.58%	1.77%	-3.37%
C=CCOC(=O)N1CCC(CNCc2cccc(-c3ccc(-c4nc5cc(C(F)(F)F)ccc5[nH]4)cc3)c2)C1 (stereo not given)	2.19%	2.5%	1.63%
CC(CNC(=N)c1cccc(C(=N)NCC(C)Oc2cccc(C3CCCCC3)c2)n1)Oc1cccc(C2CCCCC2)c1 (stereo not given)	5.5%	4.37%	0.74%
CCn1c(Sc2ccc([N+](=O)[O-])c(C#N)c2)nnc1-c1cccc(Cl)c1	1.53%	0.29%	-1.08%
CCC(C)C(COC(=O)c1cc(OC)c(OC)c(OC)c1)N(C)CCN(C)C(COC(=O)c1cc(OC)c(OC)c(OC)c1)C(C)CC (stereo not given)	1.76%	1.28%	-0.47%
COc1ccc2nccc(NC(=O)N3CCC(NCc4cc5c(F)ccc(F)c5[nH]4)CC3)c2n1	16.9%	19.2%	22.6%
O=C(NC1CCN(Cc2ccccc2O)C1)c1ccc(-c2ccccc2)cc1 (stereo not given)	0.98%	0.41%	1.16%
Cc1ccc(OC2CCN(CCCCC3(C)C(=O)Nc4ccccc43)CC2)cc1 (stereo not given)	4.24%	15.1%	9.07%
CNC(=O)c1cc(S(=O)(=O)N2CCN(c3ccccn3)CC2)cs1	0.24%	0.78%	-2.48%
COc1ccccc1C1CC(c2ccc(Br)cc2)=NN1C(=O)c1ccccc1 (stereo not given)	2.83%	2.02%	0.92%
O=C1c2ccc([N+](=O)[O-])cc2C(=O)N1c1ccc2[nH]ncc2c1	2.79%	1.54%	0.95%
Cc1cc2nc(-c3cc(-c4cccc(NS(C)(=O)=O)c4)cnc3N)[nH]c2cc1C	1.13%	0.27%	0.05%
CN(C)CCC1CCN(CCS(=O)(=O)c2cccc(Nc3ccc(-c4ccsc4)cn3)c2)CC1	-0.36%	0.82%	1.59%
O=C(Cc1ccccc1)NC(CCN1CCC(NC(=O)c2ccc(Cl)cc2)CC1)c1ccc(Cl)c(Cl)c1 (stereo not given)	2.22%	0.27%	1.02%
O=C(NC1CCN(Cc2ccc3c(c2)OCCO3)CC1)c1ccc(-c2cccc(Cl)c2)s1	5.55%	5.55%	6.98%
O=C(Nc1ccc2c(c1)CCNCC2)c1ccc(-c2ccc(Cl)cc2)cc1	58.3%	104%	109%
COc1cc(C)c(NC(=O)c2cccc3c(=O)c(C)c(-c4ccccc4)oc23)cc1OC	6.49%	-0.38%	-1.52%
CCc1ccc(CN2CCC(C(=O)Nc3ccc(-c4nc5ccccc5[nH]4)cc3)CC2)o1	31.6%	39.6%	25.7%
c1ccc(CCNCc2cccc(-c3ccc(CNc4ccc5ncccc5c4)cc3)c2)cc1	4.72%	3.92%	3.8%
CN1CCC(C(=O)N(Cc2ccc(-c3ccc(CNCCc4ccc(S(C)(=O)=O)cc4)cn3)cc2)Cc2cccc(F)c2)CC1	1.69%	0.58%	0.97%

SMILES	inhibition [1]	inhibition [2]	inhibition [3]
COc1ccc(CNc2ncc(-c3ccsc3)c(-c3nccs3)n2)cc1OC	0.9%	0.94%	2.07%
COc1cccc(-c2[nH]c3ccccc3c2CN2CCC(c3c(C)cccc3C)CC2)c1	2.03%	2.95%	-1.74%
CCOc1cc(N)c2nc3ccc([N+](=O)[O-])cc3cc2c1	16.1%	20.1%	6.39%
Nc1ccc2nc(C=Cc3ccc(Cl)cc3)[nH]c2c1	3.56%	3.93%	5.14%
CC(C)(C)c1ccc(CN2CCC(NC(=O)c3ccc(-c4cccc(Cl)c4)s3)CC2)cc1	11.2%	8.67%	7.09%
O=C(Nc1cccc(CCNCc2ccccc2)c1)Nc1cccc2ccccc12	10.3%	11%	10.9%
NCCNS(=O)(=O)c1ccc(-c2ccnc3[nH]c(-c4ccncc4)cc23)cc1	0.72%	1.19%	0.62%
c1ccc(-c2cccc(-c3ccccn3)n2)nc1	3.92%	2.46%	2.49%
O=C(/C=C/c1ccc(Cl)c(Cl)c1)NCCCCCN1CCC(NC(=O)c2ccc(F)cc2)CC1	6.17%	3.16%	5.01%
O=C(Nc1ccc(C(F)(F)F)cc1)c1ccc(S(=O)(=O)NC2CCN(CC3CCCCC3)C2)cc1 (stereo not given)	-3%	1.05%	-3.85%
COc1cc(C)nc2ccc(NC(=O)Nc3ccccc3[N+](=O)[O-])cc12	2.28%	0.56%	1.8%
COc1ccc2[nH]ccc(=NN=Cc3cccc(C)n3)c2c1	18.7%	14.9%	11.8%
CCOC(=O)N1CCN(CCCCNc2c3ccc(Cl)cc3nc3ccc(OC)cc23)CC1	10.8%	9.69%	7.38%
CN(C)Cc1cccc2nc(-c3csc(Cc4cc(Cl)ccc4OCc4ccccc4)n3)[nH]c12	6.3%	3.36%	1.88%
CCOC(=O)c1cnc2cc(N3CCCC3)c(Cl)cc2c1OCC	1.28%	-0.81%	0.52%
Cc1cc(S(=O)(=O)N2CCCCC(c3ccc(C(F)(F)F)cc3)=N2)c(Cl)cc1Cl	3.58%	4.02%	-1.4%
C=CC(=O)Nc1ccc(Cl)cc1C(O)c1ccccc1 (stereo not given)	2.6%	2.07%	2.36%
CCN(CCCN1CCCCC1)c1cc(C)nc(Nc2ccc(C)c(Br)c2)n1	4.08%	6.82%	7.62%
O=C(NCC1CCC(CNCCc2ccccc2)CC1)Nc1ccc(Cl)c(Cl)c1 (stereo not given)	-0.7%	-1.96%	-2.11%
COc1ccc(CCNC(C)Cc2ccc(C(=O)Nc3ccc(CC(C)NCCc4cccc(Cl)c4)cc3)cc2)cc1 (stereo not given)	3.92%	13%	0.32%
CCC(CC)(Cc1ccccc1)NC(=O)[C@H](CC(C)C)Nc1ccc(C#N)c2ccccc12	13.3%	10.4%	10.7%
CC(C)(C)Nc1cc(C(=O)N[C@@H](Cc2ccccc2)[C@H](O)CNC2CCOCC2)cc(N2CCCCS2(=O)=O)c1	0.29%	0.07%	-0.61%
